Screening results as filed in PubChem BioAssay.
Most compounds without a hit are left out; they make up all but 4% or so of the library.
GDH-TPI inh: counter-screen for M. tuberculosis FBA inhibitors: GDH-TPI coupled enzymes. GDH-TPI coupled enzyme counterscreen, NADH absorbance. inhibition, % at 4.8 µM. hit rate 1.2% among 360,000. AID 588335; in the data active means inhibition above about 30%;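 further: 0% = DMSO wells and 100% = wells lacking the enzyme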
Rv3671c inh: Rv3671c (M. tuberculosis) protease inhibition; P9WHR9; inhibition, % at 5.96 µM; hit rate 0.048% among 320,000; AID 2606; in the data active means inhibition above about 38%;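 further: extracellular domain of Rv3671c used as enzyme; 0% = enzyme with DMSO and 100% = no enzyme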
Target sequence (P9WHR9 whole entry, looked up, the tested form may be a part): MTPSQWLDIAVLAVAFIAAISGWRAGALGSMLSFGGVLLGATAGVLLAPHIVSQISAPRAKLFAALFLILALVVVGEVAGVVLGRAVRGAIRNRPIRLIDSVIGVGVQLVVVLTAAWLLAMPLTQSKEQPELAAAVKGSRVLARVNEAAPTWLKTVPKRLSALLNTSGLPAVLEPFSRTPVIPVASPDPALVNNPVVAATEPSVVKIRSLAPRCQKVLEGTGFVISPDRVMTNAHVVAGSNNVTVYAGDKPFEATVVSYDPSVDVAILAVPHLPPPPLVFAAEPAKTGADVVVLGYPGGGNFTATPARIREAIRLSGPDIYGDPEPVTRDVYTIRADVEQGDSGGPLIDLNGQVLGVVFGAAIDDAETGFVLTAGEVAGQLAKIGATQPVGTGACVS
Mtb UGM inh: blocks M. tuberculosis UGM enzyme | P9WIQ1 | purified UGM, fluorescence polarization probe displacement | inhibition, % at 10 µM | hit rate 0.06% among 320,000 | AID 504406; in the data active means inhibition above about 10%, passing the limit was not always enough
Mtb betalactam: beta-lactam sensitization of Mtb H37Rv; M. tuberculosis H37Rv growth with meropenem, percent inhibition; inhibition, % at 25 µM; hit rate 0.27% among 330,000; AID 434955; call rule not given here;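 further: growth measured after seven days incubation then overnight dye step; 0% = bacteria only wells and 100% = bacteria with antibiotic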
RecA splice inh: blocks M. tuberculosis RecA intein splicing. P9WHJ3. cell-free RecA intein splicing, fluorescence. inhibition, % (concentration not given with the values). hit rate 0.75% among 290,000. AID 2221; in the data active means inhibition above about 30%;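 further: 0% = vehicle wells and 100% = reference inhibitor control wells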
FBA Mtb inh: inhibitors of M. tuberculosis fructose-bisphosphate aldolase; hit rate 2.3% among 360,000; purified M. tuberculosis FBA, fluorescence read-out; inhibition, % at 1 µM; in the data active means inhibition above about 27%;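 further: 0% = vehicle and 100% = reference inhibitor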
* hit, by the source's call; i = inactive; nt = not tested or not shown; + = active, no number.

SMILES	GDH-TPI inh	Rv3671c inh	Mtb UGM inh	Mtb betalactam	RecA splice inh	FBA Mtb inh
Cc1cccc(NC(=O)C(C)OC(=O)CNC(=O)C2CCCCC2)c1 (stereo not drawn)	9.8	nt	nt	nt	nt	-2.0
CCCOc1ccc(C2C(C(=O)OC)=CN(CCOC)C=C2C(=O)OC)cc1	-3.1	8.6	-1.2	-4.8	-115.4	+
Nc1nc(C(=O)N2CCOCC2)nn1C(=O)c1ccc(Cl)cc1	-1.0	-0.2	0.6	-3.9	32.2*	0.1
COCCn1c(=S)[nH]c2cc(C(=O)N3CCc4ccccc4C3)ccc2c1=O	-1.9	3.3	0.0	-3.9	-0.1	0.6
O=c1[nH]cnc2nc(-c3ccc(N(CCCl)CCCl)cc3)[nH]c12	46.7*	nt	nt	nt	nt	nt
Cc1cc(=O)oc2cc(NC(=O)c3ccccc3C(=O)O)ccc12	19.0	-5.2	5.8	1.4	0.1	+
COc1cc(C)ccc1S(=O)(=O)NC(=O)C1(C)CCN1C(=O)c1ccc(C2CCCCC2)cc1 (stereo not drawn)	14.3	nt	nt	nt	nt	2.4
CC[C@@H]1CC2=C(C(=O)OC(C)(C)O2)[C@H](c2ccc(F)cc2)O1	nt	nt	nt	nt	nt	0.1
O=C(O)c1ccccc1C(=O)NC1Cc2ccccc2C1	2.4	-1.6	-3.0	-8.6	2.0	0.9
Cc1c(O)ccc2cc(S(=O)(=O)c3ccccc3)c(=O)oc12	2.6	-3.9	1.8	-7.5	i	+
O=C(COc1ccc2c(-c3ccccc3)cc(=O)oc2c1)NCCCn1ccnc1	16.7	0.1	2.3	-6.2	11.3	4.5
CN(C)c1ccc(/C=N/NC(N)=S)cc1[N+](=O)[O-]	42.6*	5.5	2.7	nt	-4.4	-2.5
COC(=O)c1oc2c(c1C)C1(CCC2)SCCS1	-6.8	-1.9	-3.2	17.4	10.1	8.2
Cc1cc(C)c2nc(C)cc(Nc3ccc(C(=O)NCCO)cc3)c2c1	58.6*	6.0	2.9	-6.7	1.8	4.4
CC1=C([N+](=O)[O-])C(c2ccccc2C(F)(F)F)NC(=O)N1C (stereo not drawn)	12.4	8.0	-0.4	-3.4	-0.1	-1.4
COC(=O)[C@H](CC(C)C)NC(=O)/C=C/[C@H]1O[C@@H](n2cc(C)c(=O)[nH]c2=O)C[C@@H]1O	nt	nt	nt	nt	nt	-0.6
COc1ccc(C2C(C#N)=C(C)NC3=C2C(=O)CC(C)(C)C3)c(OC)c1 (stereo not drawn)	13.3	4.8	1.1	-3.3	-53.9	14.7
O=C(Nc1ccc2nc(-c3ccccc3)oc2c1)c1ccco1	54.5*	-23.6	3.6	-4.5	-2.1	2.8
CCOc1ccc(NC(=O)CN(C)C(=O)c2ccc(-c3ccc(C(C)=O)cc3)o2)cc1OCC	19.6	1.2	-1.2	0.2	-3.2	3.4
CC12CCC(=O)N1C(C(=O)Nc1nc3ccc(F)cc3s1)CS2 (stereo not drawn)	0.4	-5.6	2.9	-7.9	nt	-0.6
CC(/C=C/c1ccccc1)=N\Nc1nc(-c2ccccc2)cs1	31.6*	1.4	1.8	98.0	-1.2	1.7
Cc1nn2cnnc2c(C)c1Cc1c(F)cccc1Cl	-3.0	-2.4	2.9	-0.4	1.4	140.6*
CN1CCN(c2nc(-c3ccccc3)nc(-c3ccccc3)c2C#N)CC1	3.5	-7.7	-2.4	81.8	-0.4	-2.4
Cc1ccc(/C=N/NC(=O)Cc2ccc(O)cc2)s1	7.6	-1.2	2.2	2.3	2.1	2.2
CCOC(=O)c1sc(NC(=O)c2ccc(=O)[nH]c2)nc1C	30.8*	-6.1	0.2	-1.7	nt	4.4
SMILES	GDH-TPI inh	Rv3671c inh	Mtb UGM inh	Mtb betalactam	RecA splice inh	FBA Mtb inh
CCC(=O)N(CCc1ccccc1C)Cc1cc2ccc(C)cc2[nH]c1=O	12.9	-5.6	-0.7	-0.6	-1.8	1.1
CCc1nnc(NS(=O)(=O)c2ccc(NC(=O)OC)cc2)s1	10.8	0.2	-2.5	-1.6	-1.3	5.0
CC(=O)Nc1ccc2c(CN3C(=O)NC(C)(c4ccc(C)cc4)C3=O)cc(=O)oc2c1 (stereo not drawn)	7.0	-6.6	-2.9	1.9	-3.8	132.0*
CCCCC(=O)Nc1cccc(-c2ccc3nncn3n2)c1	12.0	8.9	-1.6	-2.1	3.2	-5.3
CC(=O)Oc1cc(OC(C)=O)c2c(C)cc(=O)oc2c1	10.1	-1.4	0.4	-4.0	-34.0	+
O=c1nccc(N/N=C/c2ccccc2O)[nH]1	38.2*	nt	-0.4	97.7	-4.3	2.1
CC(=O)c1cccc(NS(=O)(=O)c2ccc(N/C=C/C(=O)c3ccc(F)cc3)cc2)c1	12.1	-70.9	-0.4	3.3	-2.8	1.8
COC(=O)c1ccc(OC(=O)c2cccs2)cc1	-4.3	-2.2	-0.7	19.5	26.0	-0.5
COc1ccccc1Oc1c(C)oc2c(CN3CCOCC3)c(O)ccc2c1=O	20.6	8.3	-0.1	1.5	-1.8	180.5*
CCOC(=O)N1CCC(Nc2nc3ccccc3nc2NS(=O)(=O)c2ccc(Cl)cc2)CC1	41.7*	-2.2	1.0	6.0	-3.0	5.3
Cc1cccc(N2CCN(C(=O)[C@H](C)N3C(=O)C4CC=CCC4C3=O)CC2)c1C (stereo partly drawn)	-4.1	-3.4	7.2	-11.6	nt	0.8
O=C(c1cc2c(=O)n3ccccc3nc2s1)N1CCN(c2cccc(Cl)c2)CC1	15.7	-18.6	-0.3	7.3	-2.5	12.6
COc1cccc(Cn2c3ccc(NC(=O)CC(C)C(F)(F)F)cc3c(=O)n2C)c1 (stereo not drawn)	8.9	nt	nt	nt	nt	142.8*
CC1(CC(=O)N/N=C/c2ccc(-c3cccc(C(F)(F)F)c3)o2)OCCO1	37.0*	-1.9	-2.3	3.1	-2.3	-1.8
O=C(Nc1c2c(nn1-c1ccccc1)CS(=O)(=O)C2)c1cccs1	7.7	-1.5	-2.8	-8.8	-0.2	-0.3
COc1ccc2c(C)c(C(=O)O)oc2c1	6.2	2.0	4.0	1.3	0.0	17.0
O=C(O)c1cccc(Cn2c(Cl)c(/C=N/NC(=O)c3cc4ccccc4cc3O)sc2=O)c1	58.9*	10.6	-0.7	-3.0	-7.4	-0.9
CCc1ccc(NC(=O)C(=O)c2cn(CC(=O)N3CCCCC3)c3ccccc23)cc1	37.0*	-53.3	0.4	-8.2	-0.9	-3.0
N#CC1=C(N)OC2=C(C(=O)CCC2)C1c1ccoc1 (stereo not drawn)	9.5	2.1	3.7	-0.6	-0.6	-4.1
CC(C)c1cc(C(=O)N/N=C/c2ccco2)n[nH]1	8.9	5.0	1.3	-3.8	-1.1	-1.2
Clc1ccc(/C=N/Nc2ncnc3nc[nH]c23)cc1	19.9	-2.9	2.2	2.1	-1.7	-2.1
CC(O)CNCCCCOc1ccc(OCc2ccccc2)cc1 (stereo not drawn)	0.0	-2.5	-1.6	-11.9	-3.8	1.6
Oc1ccc(/C=N\Nc2cc(N3CCOCC3)nc(N3CCOCC3)n2)c(O)c1	65.4*	-15.1	1.3	-5.1	-3.0	-0.3
Cc1ccccc1-c1c(C)oc2cc(O)ccc2c1=O	24.6	-6.5	-1.0	8.4	0.9	+
COCCNC(=S)Nc1ccc2nc(N3CCCC3)cc(C)c2c1	16.7	-1.1	-0.5	-3.1	-11.6	5.3
Cc1cc(=O)[nH]c2cc(O)ccc12	0.0	1.4	3.4	93.2	-2.9	+
COc1ccc(C2CC(c3cccs3)=NN2c2ccc(C=O)cc2)cc1 (stereo not drawn)	nt	-1.0	9.7	-6.1	i	nt
COCC(=O)N/N=C(\C)CC(=O)Nc1ccccc1C(N)=O	8.1	7.9	3.1	-6.7	-2.4	55.0*
